IP6K1 inh – IP6K1 kinase inhibition; IP6K1 kinase, ADP-Glo luminescence, 2 h; hits give low values; Q92551; activity change, % (series mostly up to about 58 µM); hit rate 0.81% among 140,000; in the data active means activity change below about -25%
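ADP-Glo luminescence measures ADP made by human IP6K1 during a 2 h RT reaction with ATP/IP6 (mix at 1.3 mM/130 uM); top library doses 57.5 and 19.1 uM final.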
SNCA expr inh – inhibitors of alpha-synuclein (SNCA) gene expression. HEK-293 SNCA-luciferase knock-in, luminescence, 24 h. Potency, µM (doses to about 57.2 µM), for inactives: top-dose activity change, negative = inhibition, usual class: inhibitors. hit rate 0.17% among 140,000;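 further: potency means the concentration at half of the fitted maximal effect; plate controls were DMSO cells for no effect and cell-free wells for full effect; nearly all actives have a fitted effect of over 45% in size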
GPT2 inh – blocks human glutamate pyruvate transaminase 2. hit rate 0.25% among 100,000. Q8TD30. Potency, µM (series often up to 57.7 µM), inactives show top-dose activity change, negative = inhibition, most hits filed as inhibitors. Recombinant GPT2, coupled pyruvate oxidase/HRP Amplex Red fluorescence. AID 1671188; further: potency means the concentration at half of the fitted maximal effect; nearly all actives have a fitted effect of over 60% in size
Target sequence (Q8TD30 whole entry, looked up): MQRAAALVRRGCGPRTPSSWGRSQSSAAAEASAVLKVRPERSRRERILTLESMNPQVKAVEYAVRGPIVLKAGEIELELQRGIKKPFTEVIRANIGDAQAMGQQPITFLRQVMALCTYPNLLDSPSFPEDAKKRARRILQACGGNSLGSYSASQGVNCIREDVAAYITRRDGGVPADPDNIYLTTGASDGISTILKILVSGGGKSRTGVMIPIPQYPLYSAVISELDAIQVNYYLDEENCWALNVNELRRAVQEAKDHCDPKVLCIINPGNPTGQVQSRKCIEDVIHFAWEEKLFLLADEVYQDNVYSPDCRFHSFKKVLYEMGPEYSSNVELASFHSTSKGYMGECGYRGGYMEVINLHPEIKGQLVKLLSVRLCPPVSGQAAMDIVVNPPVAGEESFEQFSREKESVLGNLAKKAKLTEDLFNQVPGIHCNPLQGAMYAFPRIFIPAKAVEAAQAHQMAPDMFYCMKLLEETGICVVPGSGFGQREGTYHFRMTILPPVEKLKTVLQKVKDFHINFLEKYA
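GPT2 10ng/uL, a-KG 250uM, L-Ala 2mM, HEPES pH7.5 + 0.0001% Tween; 30 min RT. Then Amplex mix (PO/HRP/ThPP), 30 min RT dark, fluorescence. AOA 50uM used as positive control.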
SNCA viab count – reduces viability of HEK-293 SNCA reporter cells; Potency, µM (highest dose often 57.1 µM), inactives show top-dose activity change, negative = cytotoxicity, most hits filed as cytotoxic; HEK-293-SNCA-luc viability, GF-AFC fluorescence, 24 h; hit rate 0.12% among 150,000;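 further: potency means the concentration at half of the fitted maximal effect; 0% = DMSO-treated cells and -100% = medium-only wells without cells; nearly all actives have a fitted effect of over 30% in size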
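HEK-293-SNCA-luc cells (1500/well) plated 24 h, then exposed 24 h to a dilution series; GF-AFC added 30 min at 37C, fluorescence 405/540 nm; normalised to medium-only and DMSO wells, Hill fit.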
Numbers without * were called inactive; i = inactive; ? = inconclusive; . = no result given; ! = not active in a repeat; [ ] = dose if it differs, or a comment. Shown are actives, neighbours in structure and some others; about 1.1% of the full set was active somewhere. Unless noted, the call rests on the fitted dose curve; in most records, active means well fitted curve in the direction sought with a large enough effect; inconclusive means small, poorly fitted or top-dose-only effect, or another doubt; inactive means no such curve, though single readings can be large; an effect the other way counts as inactive or inconclusive. Unless noted, on the % scale 0 is the no-effect control and ±100 the full control effect.

SMILES | IP6K1 inh | SNCA expr inh | GPT2 inh | SNCA viab count
c1coc(-c2nc3ccncc3[nH]2)c1 | 23.0 | 16.4%[87.6 µM] | 31.6µM*! | -8.4%[87.6 µM]
CCOc1ccc(Cn2c(CNS(=O)(=O)c3ccc(CC)cc3)nc3cccnc32)cc1 | -22.3 | -3.5% | . | -7.1%
CC(C)(C)NC(=O)Nc1cccc(Nc2ncc(F)c(NC(C)(C)CO)n2)c1 | -9.7 | -5.5% | -19.4% | -4.8%
c1ccc2oc(-c3ccnc4ncnn34)cc2c1 | -4.8 | 67.9% | i | -22.5%
O=C(Cc1c[nH]c2ncc(-c3ccccc3)cc12)N1CCCC1 | -12.5 | -19.7%[87.6 µM] | -27.0%[88.5 µM] | -19.3%[87.6 µM]
O=C(Oc1ccccc1)N1CCC2(CC1)CN(c1ccccn1)C2 | . | 8.2% | . | -6.2%
CCOc1ccc(Nc2nn(-c3ccc(OC(F)(F)F)cc3)nc2C(C)=O)cc1 | 7.8 | -6.8% | . | 2.6%
CCCNC(=O)NC[C@@H]1C=C(C)[C@H](Cc2nc3ccc(C(=O)OC)cc3[nH]2)C[C@H]1C(C)C | 5.5 | -0.5% | 2.2% | -15.1%
CNC[C@H](O)c1ccc(O)c(O)c1 | -13.7 | -1.6% | 14.1µM*! | -5.4%
Cc1c(Cl)cccc1-n1ncc(C(=O)N2CCc3ccccc3C2)c1C1CCN(C(=O)OC(C)(C)C)CC1 | -15.0 | 22.4µM* | . | 4.5%
CC(C)=CC[C@@H](O)C1=CC(=O)c2c(O)ccc(O)c2C1=O | . | -1.8% | 12.2µM* | -17.0%
O=C(/C=C/c1ccc(O)cc1)OC[C@H]1O[C@@H](O/C(=C\c2ccccc2)C(=O)O)[C@H](O)[C@@H](O)[C@@H]1O | 1.4 | . | i | -5.3%[23.9 µM]
Cc1cccc(CNC(=O)c2ccc(Cn3c(SCc4ccccc4)nc4cccnc43)cc2)c1 | -11.4 | 97.3% | . | ?
Cc1ccc(Nc2ccnc(N3CCC(NC(=O)c4ccc(C(F)(F)F)cc4)CC3)n2)cc1 | -7.2 | 25.1µM* | i | ?
O=C(NC1CCCCC1)N1CCC(N2CC(OCC3CC3)C23CCOCC3)CC1 (stereo unspecified) | 2.5 | 17.1% | -13.0% | -0.1%
c1ccc(OCC2CN(Cc3ccc4[nH]ccc4c3)CC23CN(c2ccccc2)C3)cc1 (stereo unspecified) | -0.6 | 20µM* | -33.4%[88.5 µM] | ?
CS(=O)(=O)c1ncc(Cl)c(C(=O)N(Cc2ccc(Cl)cc2)Cc2ccco2)n1 | -13.2 | ? | . | 2.51µM*
COc1ccc(N2CCN(CC(O)COc3ccc(C)cc3C)CC2)cc1 (stereo unspecified) | 6.5 | -7.3% | . | -0.9%
COc1ccc(-c2nc(C)nc3c2CN(C(C)=O)CC3)cc1 | 12.0 | 3.4%[87.6 µM] | i | 11.3%[87.6 µM]
COC(=O)c1cccnc1-n1c(=O)c2cccnc2n(CC(=O)Nc2c(C)cc(C)cc2C)c1=O | 17.7 | 11.6% | . | -7.5%
COc1ccc(NC(=O)Cn2c(=O)n(-c3ccc(C)c(C)c3)c(=O)c3c4c(sc32)CCCCC4)cc1Cl | -33.1* | 41.8% | . | ?
O=C(c1ncn[nH]1)N1C[C@@H](COCC2CC2)[C@H](c2ccccn2)C1 | 1.9 | 0.794µM* | i | -24.1%
O=C(Cc1c[nH]c2ncc(-c3ccccc3Oc3ccccc3)cc12)N1CCOCC1 | -19.1 | ? | ? | -16.8%[87.6 µM]
COc1cc(O)ccc1-c1nc2ccc(Br)cn2c1Nc1ccccc1C | -10.7 | ? | . | 14.1µM*
C=C(C=O)[C@]1(O)C[C@@]2(C)C(=CC1=O)C=C[C@H](OC(=O)/C=C/C=C/[C@H](C)CC)[C@@H]2C | -16.0 | . | -4.5%[27.3 µM] | 8.22µM*
SMILES | IP6K1 inh | SNCA expr inh | GPT2 inh | SNCA viab count
COc1ccc(N(Cc2ccccc2)C(=O)c2nc(S(C)(=O)=O)ncc2Cl)cc1 | -25.8* | ? | . | 6.31µM*
CC(C)c1ccccc1Cc1cc(C(=O)Nc2ccc(S(=O)(=O)c3ccccc3C(C)(C)C)cc2)c(O)c(O)c1O | . | -13.0% | 27.3µM* | 4.4%
CCn1cc(CN2CCN(Cc3ccccc3)CC2)ccc1=O | 3.6 | -2.7% | ? | -5.3%
CCC(=O)N1CCc2c(sc3ncnc(NCc4ccccn4)c23)C1 | -8.2 | 36.7% | 0.1% | 8.0%
COc1ccc(NS(=O)(=O)c2ccc3c(c2)[C@H]2C=CC[C@H]2[C@@H](c2ccc(C(=O)O)cc2)N3)cc1 | -57.9* | 17.9% | . | -15.5%
CC1=C[C@@H](CNC(=O)C2CCCCC2)[C@H](C(C)C)C[C@H]1CC(=O)N1CCN(c2ccccn2)CC1 | 16.1 | ? | -4.7% | 28.2µM*
O=C(/C=C/c1ccccc1)OC[C@H]1O[C@@H](OC(=O)c2cc(O)c(O)c(O)c2)[C@H](O)[C@@H](O)[C@@H]1O | -47.4* | . | ? | -19.4%[23.9 µM]
COc1ccc(-c2cc3nc4c(c(=O)n3[nH]2)CN(C(=O)Cc2ccc(NC(C)=O)cc2)CC4)cc1 | 0.0 | 8.91µM* | ? | 4.6%
CN(CC1CCOC1)C(=O)NCc1ccc(F)cc1 (stereo unspecified) | 11.7 | 24.8% | i | 7.9%
CCN(CC)CCNC(=O)c1ccc2nc(-c3ccccc3)c(-c3ccc(CN4CCC(n5c(=O)[nH]c6ccccc65)CC4)cc3)nc2c1 | -0.8 | ? | 3.7% | 15µM*!
CS[C@H]1SC[C@@H]2C(=O)N(C)[C@H](C(C)C)C(=O)OC[C@H](NC(=O)c3cnc4ccccc4n3)C(=O)N[C@H](C)C(=O)N(C)[C@@H]1C(=O)N(C)[C@H](C(C)C)C(=O)OC[C@H](NC(=O)c1cnc3ccccc3n1)C(=O)N[C@H](C)C(=O)N2C | . | 0.0061µM* | -22.5% | 0.0192µM*
Cc1nn2c(c1-c1ccccc1[S+](C)(=O)[O-])N(Cc1ccc(C(=O)O)s1)CCC2 | 27.6 | 3.98µM* | -10.0%[88.5 µM] | ?
CC(C)CCN1CCOc2cc(C(=O)NCCOc3ccccc3)ccc2C1 | 0.1 | 12.0%[87.6 µM] | i | -12.6%[87.6 µM]
COc1ccc(CNC(=O)c2nc(S(=O)(=O)Cc3ccccc3)ncc2Cl)cc1 | -7.5 | ? | . | 25.1µM*
CNc1nc2c(s1)C(c1cccc(F)c1)CC(=O)N2 (stereo unspecified) | -67.2* | ? | ? | -11.7%
c1ccc2c(c1)CCc1ccccc1N2 | 18.0 | -26.1%[25.6 µM] | i | -2.9%[23.9 µM]
C=C[C@@]1(C)C=C2C(=O)C(O)=C3[C@](C)(C(=O)O)CC[C@@H]4C[C@]34[C@]2(O)C(=O)C1 | 29.7 | . | ? | 18.5µM*
CC(C)[C@H](CO)Nc1nc(Nc2cccc(Cl)c2)c2ncn(C(C)C)c2n1 | . | 4.8% | -5.7% | 24.1µM*
Cc1ccc2nc3c(cc(C(=O)NCC4CCCO4)c(=N)n3C(C)C)c(=O)n2c1 (stereo unspecified) | -16.4 | -5.8% | . | ?
CC(CN1c2ccccc2Sc2ccccc21)N(C)C (stereo unspecified) | -16.6 | 1.8% | 10µM*! | 4.2%
COc1ccc(NC(=O)C2CCN(c3cc(C)nc4c(-c5ccc(Cl)cc5)c(C)nn34)CC2)cc1 | -5.3 | 11.8% | . | -6.8%
CC1(COCC2CC2)COc2ccc(C(=O)Nc3ccc4[nH]ccc4c3)cc2N1 (stereo unspecified) | -12.5 | 7.08µM* | -8.0%[88.5 µM] | ?
O=[N+]([O-])c1ccc2c(c1)S(=O)(=O)C=C2 | . | 5.01µM* | -8.8% | ?
O=C(Nc1nc2ccc(F)cc2s1)c1nc(S(=O)(=O)Cc2ccccc2F)ncc1Cl | -39.7* | ? | . | ?
CC(C)(Oc1nn(Cc2cccc(Cl)c2)c2ccccc12)C(=O)NCCc1cnc[nH]1 | -11.2 | -11.4%[87.6 µM] | 0.8%[88.5 µM] | ?
COc1ccc(-c2coc3cc(O)cc(O)c3c2=O)cc1 | . | ? | i | -11.2%
CCc1noc([C@@H]2CC(F)(F)CN2C(=O)Cn2nc(C)cc2C)n1 | 3.9 | 0.5% | i | 7.7%
C=CC(=O)Nc1cccc(Nc2nc(Nc3ccc(OCCOC)cc3)ncc2F)c1 | -6.8 | . | i | 9.47µM*

High-throughput results deposited in PubChem BioAssay by National Center for Advancing Translational Sciences (NCATS).
